Screening data deposited in PubChem BioAssay by National Center for Advancing Translational Sciences (NCATS).
Pol eta inh: qHTS for Inhibitors of Polymerase Eta. DNA polymerase eta (Homo sapiens), Q9Y253. recombinant Pol eta, fluorescent DNA replication assay. Potency, µM (series often up to 114 µM), inactives show top-dose activity change, negative = inhibition, hits mostly inhibitors. 390,000 compounds, 1.2% hits; note: % is set by controls: 0 for no effect and ±100 for the full control effect
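Fluorescent replication assay: 50 nM final substrate added after a 15 min room-temperature compound preincubation with 10 nM enzyme. Signal taken at 0 min and again at 10 min.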
Pol kappa inh: qHTS for Inhibitors of Polymerase Kappa; DNA polymerase kappa (Homo sapiens), Q9UBT6; purified Pol kappa, fluorescent DNA synthesis assay, 10 min; Potency, µM (series often up to 107 µM), for inactives: at the highest dose activity, negative = inhibition, most hits filed as inhibitors; 400,000 compounds, 0.53% hits; note: % is set by controls: 0 for no effect and ±100 for the full control effect
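Inhibition of 10 nM Pol kappa is measured by a fluorescent read-out at 0 and 10 min following addition of 50 nM substrate (final), with a 15-min room-temperature compound preincubation.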
POLB inh: qHTS Assay for Inhibitors of DNA Polymerase Beta | P06746 | Potency, µM (series often up to 114 µM), for inactives: at the top dose activity change, negative = inhibition, most hits filed as inhibitors | 340,000 compounds, 1.3% hits | AID 485314, 2010 | Pol beta primer extension/strand displacement, fluorescence kinetic; note: % is set by controls: 0 for no effect and ±100 for the full control effect
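Curves were derived by four-parameter Hill fits of normalized qHTS data. The kinetic fluorescent primer-extension read was taken at 0 and 10 min after 50 nM substrate, following a 15 min room-temperature preincubation of 10 nM enzyme with compounds.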
FEN1 inhibitor: qHTS Assay for the Inhibitors of Human Flap endonuclease 1 (FEN1) | P39748 | Recombinant FEN1 flap cleavage, fluorescence, 15 min | Potency, µM (top dose mostly 114 µM), for the others: at the top dose activity change, negative = inhibition, hits mostly inhibitors | 390,000 compounds, 0.35% hits | AID 588795, 2011; note: % is set by controls: 0 for no effect and ±100 for the full control effect; nearly all actives have a fitted effect of over 65% in size
Target sequence (P39748 whole entry, looked up): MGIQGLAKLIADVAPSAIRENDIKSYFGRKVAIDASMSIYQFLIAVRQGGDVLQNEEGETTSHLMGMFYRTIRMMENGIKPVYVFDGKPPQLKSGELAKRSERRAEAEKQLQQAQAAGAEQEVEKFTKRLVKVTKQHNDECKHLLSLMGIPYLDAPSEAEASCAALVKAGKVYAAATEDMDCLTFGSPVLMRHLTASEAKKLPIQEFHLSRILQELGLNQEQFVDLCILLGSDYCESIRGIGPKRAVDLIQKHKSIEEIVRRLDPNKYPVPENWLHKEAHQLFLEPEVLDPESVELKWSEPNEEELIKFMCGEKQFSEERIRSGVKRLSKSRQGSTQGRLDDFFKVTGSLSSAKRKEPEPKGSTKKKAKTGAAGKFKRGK
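Enzyme 10 nM, 15 min RT preincubation with compound; start with substrate 50 nM final; reads at 0 and 15 min; qHTS titration, four-parameter Hill fit.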
Pol iota inh: qHTS for Inhibitors of Polymerase Iota; Potency, µM (titrated, usually from 115 µM), inactives show at the top dose activity, negative = inhibition, most hits filed as inhibitors; Pol iota fluorescent replication assay, 10 min; 390,000 compounds, 1% hits; DNA polymerase iota (Homo sapiens), Q9UNA4
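Fluorescent replication assay read twice, at 0 min and 10 min after adding 50 nM (final) substrate. Enzyme (10 nM) and compounds were first incubated 15 min at room temperature; enzyme-free buffer wells were negative controls.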
TDP1 inh: qHTS Assay for Inhibitors of Tyrosyl-DNA Phosphodiesterase (TDP1); Potency, µM (highest dose often 130 µM), for inactives: at the top dose activity change, negative = inhibition, actives largely listed as inhibitors; 350,000 compounds, 0.28% hits; AID 485290, 2010; Tyrosyl-DNA phosphodiesterase 1 (Homo sapiens), Q9NUW8; recombinant TDP1, AlphaScreen DNA substrate cleavage; note: % is set by controls: 0 for no effect and ±100 for the full control effect; nearly all actives have a fitted effect of over 40% in size
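Recombinant E. coli-expressed Tdp1 (1 nM) preincubated with compound 15 min at RT, then 5'-biotin/3'-phosphotyrosine-FITC DNA substrate (15 nM) added for 5 min. AlphaScreen beads (10 ug/ml) added, 10 min RT; tyrosine-FITC cleavage read as signal loss.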
* = called active by the depositor; [ ] = remark or other dose. Only some compounds are listed: those with a hit (about 2.4% of all), similar ones and a draw of the others. Calls come from the whole dose curve; as a rule, active = well fitted curve in the direction sought with a large enough effect; inconclusive = small, poorly fitted or top-dose-only effect, or another doubt; inactive = no such curve, though single readings can be large; an effect the other way counts as inactive or inconclusive. Potency is the fitted concentration of half-maximal effect.

`Fc1ccc(Nc2c3c(nc4nncn24)CCC3)cc1` gave Pol kappa inh -14.1%, POLB inh 3.7%, FEN1 inhibitor 0.4%, Pol iota inh 17.6% and TDP1 inh 9.3%.
COc1cc(/C=C/C(=O)OCC(=O)Nc2ccc(S(N)(=O)=O)cc2)ccc1O was read as Pol eta inh 50.1µM*, Pol kappa inh inconclusive, POLB inh 1.3%, FEN1 inhibitor -16.5%, Pol iota inh inconclusive and TDP1 inh -13.7%.
Screening CC(C)(C)c1ccc(OCCSc2nc(-c3cccs3)nc3cc(=O)[nH]n23)cc1 returned Pol eta inh inconclusive, Pol kappa inh inconclusive, POLB inh 31.6µM*, FEN1 inhibitor -21.3%, Pol iota inh 25.1% and TDP1 inh 5.3%.
For C[N+](C)(C)CC(=O)N/N=C/c1c2ccccc2cc2ccccc12 the results were Pol eta inh -12.6%, Pol kappa inh -19.1%, POLB inh 44.7µM*, FEN1 inhibitor 50.1µM*, Pol iota inh -20.4% and TDP1 inh -0.2%.
Screening CC(=O)c1cccc(NC(=O)NNC(=O)c2ccc3ccccc3c2)c1 returned Pol eta inh -6.3%, Pol kappa inh 12.0%, POLB inh 0.7%, FEN1 inhibitor -2.1%, Pol iota inh -13.3% and TDP1 inh 1.9%.
Screening COc1ccc(OC)c2nc3c(C(=O)NCCN(C)C)cccc3nc12 returned Pol eta inh inconclusive, Pol kappa inh inconclusive, FEN1 inhibitor 14.1µM* and Pol iota inh inconclusive.
COc1ccc(/C=N/NC(=O)c2ccccc2OC)cc1COc1ccccc1[N+](=O)[O-] was read as Pol eta inh -14.6%, Pol kappa inh -1.1%, POLB inh inconclusive, FEN1 inhibitor 2.9%, Pol iota inh -29.3% and TDP1 inh 1.1%.
`Oc1cccc(/C=N/c2c(-c3ccco3)nc3ccccn23)c1` gave Pol eta inh -14.3%, Pol kappa inh -11.1%, POLB inh 0.9%, FEN1 inhibitor -23.2%, Pol iota inh 25.1µM* and TDP1 inh -3.8%.
`O=C1NC(=O)/C(=C\c2ccc(Sc3ccc(Cl)cc3)o2)N1` gave Pol eta inh inconclusive, Pol kappa inh -26.0%, POLB inh 35.5µM*, FEN1 inhibitor 7.5%, Pol iota inh inconclusive and TDP1 inh -3.4%.
Cc1c(C(=O)NCc2ccccc2Cl)sc2ncnc(N(C)C3CCCCC3)c12 was read as Pol eta inh -14.4%, Pol kappa inh -5.0%[60.1 µM], POLB inh -16.7%, FEN1 inhibitor 14.8%, Pol iota inh 16.5% and TDP1 inh 3.4%.
`Cc1n[nH]c(C)c1Sc1ccccc1[N+](=O)[O-]` gave Pol eta inh -21.2%, Pol kappa inh -9.0%, POLB inh -26.6%, FEN1 inhibitor -2.1%, Pol iota inh 107.6% and TDP1 inh 1.2%.
`CCCCc1ccc(-c2ccc(C)cc2O)nc1` gave Pol eta inh -6.5%, Pol kappa inh -12.6%, POLB inh 28.2µM*, FEN1 inhibitor -12.0%, Pol iota inh 22.3% and TDP1 inh -10.1%.
Cc1ccnc2c1ccc1c(C)ccnc12 was read as Pol eta inh -6.1%, Pol kappa inh 13.8%, FEN1 inhibitor 25.1µM*, Pol iota inh 25.1% and TDP1 inh 0.6%.
Screening O=C(NC1CCCC1)c1sc(=S)n2c1[nH]c(=O)c1ccccc12 returned Pol eta inh 56.2µM*, Pol kappa inh -24.3%, POLB inh inconclusive, FEN1 inhibitor inconclusive, Pol iota inh inconclusive and TDP1 inh 5.9%.
`CC(/C=N/Nc1ccc2nncn2n1)=C\c1ccccc1` gave Pol eta inh 79.4µM*, Pol kappa inh -5.4%, POLB inh inconclusive, FEN1 inhibitor inconclusive and Pol iota inh -4.0%.
For Cc1ccc(C(=O)Nc2nnc(CC(=O)N/N=C/c3ccncc3)s2)cc1 the results were Pol eta inh inconclusive, Pol kappa inh -17.8%, POLB inh -25.3%, FEN1 inhibitor 4.8%, Pol iota inh -3.6% and TDP1 inh 0.5%.
Screening Cc1cc2c(s1)c1cnn(Cc3cccc(F)c3F)c(=O)c1n2C returned TDP1 inh -3.6%.
For CC(C)(C)c1ccc(OCC(=O)NNC(=S)NC(=O)c2ccco2)c(Br)c1 the results were Pol eta inh -10.7%, Pol kappa inh -11.8%, POLB inh 15.1%, FEN1 inhibitor 15.0%, Pol iota inh -5.8% and TDP1 inh 8.2%.
`COc1ccc(CCNC(=O)C2COc3ccccc3O2)cc1OC` (configuration not stated) gave Pol eta inh -6.5%, Pol kappa inh -16.0%, FEN1 inhibitor -2.0% and Pol iota inh -1.7%.
Screening Cn1cccc1C(=O)N1CCC2(CC1)CCN(c1ncccn1)CC2 returned Pol kappa inh -4.9%[60.1 µM].
Cc1[nH]c(/C=C2/C(=O)Nc3ccc(S(=O)(=O)Cc4c(Cl)cccc4Cl)cc32)c(C)c1C(=O)N1CCCC1CN1CCCC1 (configuration not stated) was read as Pol kappa inh inconclusive and TDP1 inh 28.5%.
For COc1ccc2ccc3c(c2c1)N=C[C@]1(O3)N(C)c2ccccc2C1(C)C the results were Pol eta inh 70.8µM*, Pol kappa inh -7.6%, POLB inh 13.6%, FEN1 inhibitor inconclusive, Pol iota inh inconclusive and TDP1 inh 7.3%.
For Oc1ccc(/C=N/Nc2ccnc3cc(Cl)ccc23)cc1O the results were Pol eta inh inconclusive, Pol kappa inh 0.0%, POLB inh inconclusive, FEN1 inhibitor inconclusive, Pol iota inh inconclusive and TDP1 inh 8.8%.
CC(C)C(=O)Nc1ccc(-c2nnc(-c3ccccc3)o2)cc1 was read as Pol eta inh 1.3%, Pol kappa inh 3.8%, POLB inh 44.7µM*, FEN1 inhibitor -7.3% and Pol iota inh 10.0%.
`CCc1ccc2c(O)c3c(cc2c1C(=O)OC)C(=O)c1c(O)ccc(O)c1C3=O` gave Pol kappa inh 7.94µM* and TDP1 inh -10.6%.
`CCc1ccc(C=O)cc1` gave Pol kappa inh 5.1%, FEN1 inhibitor -3.8% and Pol iota inh 30.8%.
